LmPK inhibitor = LmPK (Leishmania mexicana) enzyme inhibition; purified LmPK, Kinase-Glo ATP luminescence, 1 h; hit rate 0.37% among 290,000; Potency, µM (doses to about 57.5 µM), for inactives: at the highest dose activity change, negative = inhibition, hits mostly inhibitors; Q27686; AID 1721; note: potency is the fitted concentration of half-maximal effect; % is set by controls: 0 for no effect and ±100 for the full control effect
Target sequence (Q27686 whole entry, looked up): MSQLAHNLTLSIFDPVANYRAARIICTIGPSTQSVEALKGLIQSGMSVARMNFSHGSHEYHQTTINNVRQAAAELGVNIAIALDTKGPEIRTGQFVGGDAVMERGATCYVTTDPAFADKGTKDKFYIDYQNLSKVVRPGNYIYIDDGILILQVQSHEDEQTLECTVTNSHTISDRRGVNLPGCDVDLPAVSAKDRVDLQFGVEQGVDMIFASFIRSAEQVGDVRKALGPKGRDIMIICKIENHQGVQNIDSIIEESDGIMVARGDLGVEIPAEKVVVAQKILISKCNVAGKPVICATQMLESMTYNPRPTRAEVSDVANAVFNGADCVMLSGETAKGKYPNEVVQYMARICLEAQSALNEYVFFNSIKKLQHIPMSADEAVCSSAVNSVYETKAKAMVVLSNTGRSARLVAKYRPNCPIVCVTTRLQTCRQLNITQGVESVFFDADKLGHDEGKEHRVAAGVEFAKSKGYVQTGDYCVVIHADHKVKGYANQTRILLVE
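qHTS format; LmPK 0.1 nM; substrates PEP 0.5 mM and ADP 0.1 mM. One-hour room-temperature incubation, then coupled luciferase luminescence; 0.5 nM enzyme wells mark activation.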
RE007 growth inh = less growth of the S. pombe RE007 Vpr strain | AID 651644 | hit rate 0.21% among 360,000 | Potency, µM (titrated, usually from 92.2 µM), without a hit: top-dose activity change, negative = less growth, hits mostly inhibitors | S. pombe RE007 Vpr strain, BacTiter-Glo ATP luminescence, 24 h; active = well fitted falling curve with a large enough effect; inconclusive = small, poorly fitted or top-dose-only effect; inactive = no such curve, though single readings can be large or run the other way; note: potency is the fitted concentration of half-maximal effect; % is set by controls: 0 for no effect and ±100 for the full control effect; nearly all actives have a fitted effect of over 50% in size
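Fission yeast strain RE007, carrying one chromosomally integrated HIV-1 vpr copy, was seeded at OD 0.01 in PMG+AL medium with 23 nL pinned compound. After 24 h at 30 °C and 99% humidity, viability was read by BacTiter-Glo luminescence.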
Shiga inhibitor = blocks Shiga toxin action in Vero cells; Vero cells, Shiga toxin protein synthesis inhibition reporter; inhibition, % at 38.7 µM; hit rate 9.2% among 290,000; AID 2315; in the data active = inhibition mostly above about 28%, no sharp cut-off; inactive = mostly below about 43%; note: 0% is about no effect
Giardia FBPA inh = blocks Giardia fructose-bisphosphate aldolase activity | A8B2U2 | hit rate 0.71% among 290,000 | Potency, µM (doses to about 59.6 µM), without a hit: top-dose activity, negative = inhibition, usual class: inhibitors | AID 2451 | purified Giardia FBPA; note: potency is the fitted concentration of half-maximal effect; % is set by controls: 0 for no effect and ±100 for the full control effect; nearly all actives have a fitted effect of over 55% in size
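Giardia FBPA (40 nM reagent) was preincubated 10 min at RT with compound (up to 57.5 uM final), then substrate plus GAPDH/TPI/NAD/arsenate coupling system with diaphorase/resazurin was added; resorufin fluorescence (525/598 nm) was read after 20 min.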
TbPYK inhibitor = blocks Trypanosoma brucei pyruvate kinase; Q57TT1; hit rate 0.12% among 410,000; Potency, µM (highest dose often 76.8 µM), without a hit: at the highest dose activity, negative = inhibition, most hits filed as inhibitors; TbPYK enzyme, Kinase-Glo Plus ATP luminescence, 45 min; note: potency is the fitted concentration of half-maximal effect; % is set by controls: 0 for no effect and ±100 for the full control effect; nearly all actives have a fitted effect of over 50% in size
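Readout: single end-point luminescence (Kinase-Glo Plus, 10 min). Reaction conditions were TbPYK/substrate plus 130 uM ADP, 45 min at RT, pH 7.2 TEA buffer. No-enzyme wells served as controls, and data were normalized before concentration-response fitting.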
CHX counter = affects cycloheximide protein synthesis inhibition readout, counter-screen; cell reporter, cycloheximide protein synthesis inhibition counterscreen; hit rate 12% among 300,000; max response, %; in the data active = max response mostly above about 13%, no sharp cut-off; inactive = mostly below about 14%; note: read at 38.3 µM for the half of the compounds with a filed dose; 0% is about no effect
* = called active by the depositor; ? = inconclusive; . = no result shown. This is one part of a sample in which hits are shown more often than they occur. Unless noted, calls come from the whole dose curve; as a rule, active = well fitted curve in the direction sought with a large enough effect; inconclusive = small, poorly fitted or top-dose-only effect, or another doubt; inactive = no such curve, though single readings can be large; an effect the other way counts as inactive or inconclusive.

SMILES	LmPK inhibitor	RE007 growth inh	Shiga inhibitor	Giardia FBPA inh	TbPYK inhibitor	CHX counter
CCc1ccc(Nc2ncc3c(n2)CC(C)(C)CC3=O)cc1	2%	2%	75*	12%	-2%	57*
COCC(=O)Nc1nc2ccccc2s1	-9%	1%	50*	9%	-1%	29*
COc1ccc(NC(=O)CSc2nnnn2C)cc1	0%	-3%	19	2%	-3%	-2
CC(=O)Nc1c(C(=O)Nc2ccc3c(c2)OCO3)oc2ccccc12	1%	-4%	114*	?	-1%	42*
CCOC(=O)c1ccc(NC2OC(=O)c3ccccc32)cc1 (stereo unspecified)	0%	0%	-5	2%	-7%	15*
Cn1c(=O)oc2cc(S(=O)(=O)Nc3ccc4c(c3)OCO4)ccc21	3%	-3%	25	-17%	-3%	14*
O=C(c1ccccc1)N1CCC(CC2CC(c3cccc(Br)c3)=NO2)(C(=O)NCC2CCCCC2)CC1 (stereo unspecified)	-4%	9%	3	4%	-4%	3
O=C(OCC(=O)N1CCc2ccccc21)c1ccc(Br)o1	.	?	.	.	0%	.
CN(Cc1ccco1)C(=O)c1ccc2c(c1)N(Cc1ccccc1F)C(=O)c1ccccc1S2	.	.	.	.	1%	.
O=c1c(O)c(-c2cccs2)oc2ccc(Cl)cc12	14%	?	-13	-24%	1%	9
O=C(/C=C/c1ccc(O)c(O)c1)OC1C(O)CC(OC(=O)/C=C/c2ccc(O)c(O)c2)(C(=O)O)CC1O (stereo unspecified)	2µM*	3%	1	-25%	?	13
CC(C)c1ccc(NC(=O)CCNS(=O)(=O)c2ccc3c(c2)oc(=O)n3C)cc1	.	.	.	.	0%	.
N#Cc1cc(NC(=O)c2ccc(F)cc2)c(=O)n2c1[nH]c1ccccc12	-1%	.	-5	-4%	.	-4
CC(C)CN(/C=N/c1sc2c(c1C#N)CCCCC2)CC(C)C	2%	.	-4	-1%	-4%	-2
O=C(COC(=O)c1ccccc1C(=O)c1ccccc1)Nc1ccc(SC(F)F)cc1	-2%	-3%	-2	-5%	-2%	20*
Nc1nonc1-c1nc2ccccc2n1CC(=O)N/N=C/c1ccc(-c2cccc(C(=O)O)c2)o1	1%	-2%	70*	-14%	-18%	34*
O=C(Nc1cc2c(cc1Br)OCCO2)c1cccnc1	-10%	-4%	66	.	-6%	24*
COc1ccc2nc3c(cc2c1)c(NC(=O)c1cccs1)nn3CC(C)C	3%	-14%	88*	?	-9%	19*
O=C1C(C=NCCN2CCOCC2)=C(O)c2ccccc21	-4%	25%	84*	-9%	-21%	47*
Cc1ccc(NC(=O)CSCc2cc(=O)n3cc(C)sc3n2)cc1	-1%	8%	-8	1%	10%	-1
CN1CCN(C(=O)/C=C/c2ccccc2)CC1	2%	12%	-6	-2%	-8%	-4
O=C1C(=O)N(CCCn2ccnc2)C(c2ccccn2)/C1=C(/O)c1ccccc1 (stereo unspecified)	0%	.	-9	-10%	.	-7
O=C(NC1CCCCCC1)C(=S)NCCc1ccccc1	-2%	-1%	-7	-15%	-15%	8
CCN1CCN(C(=O)c2cc(COc3c(C)cccc3C)on2)CC1	0%	6%	5	6%	-15%	19*
O=C(CSc1ncccc1C(=O)O)c1cccc(C(F)(F)F)c1	5%	-8%	39	14%	-3%	22
COc1ccc(OCC(=O)N(Cc2cccc(OC)c2)C2CCS(=O)(=O)C2)cc1 (stereo unspecified)	.	.	.	.	1%	.
CN(Cc1ccccn1)C(=O)c1cc(COc2ccc(F)cc2Cl)on1	.	-5%	.	.	3%	.
Cc1cc2cc(C#N)c(SCC(=O)Nc3nonc3C)nc2cc1C	-2%	-11%	16	.	-2%	14
COC(=O)C[C@@H]1OC[C@H](CO)N1S(=O)(=O)c1ccc(C)cc1	.	2%	.	.	.	.
